The source of these data is PubChem BioAssay (EPA / NIEHS).

Results filed as inconclusive are left out. Active and inactive are the calls of the source. Rule for the calls, unless noted: active = hit-call score of the fitted dose curve at least 0.9, where 1 is the maximum; inactive = score below 0.9.

Assay [1] in a line: CCTE_Shafer_MEA_dev_firing_rate_mean: CCTE's Neural Network Formation Assay for Mean Firing Rate, Shafer Lab (AID 2284031). The gist of the method: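 Extracellular spike frequency, AUC over DIV 5–12 recordings, in rat cortical neuron MEA cultures dosed from plating; loss direction vs DMSO.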
Assay [2] in a line: CCTE_Shafer_MEA_dev_per_burst_spike_percent: CCTE's Neural Network Formation Assay for Percent of Spikes in a Burst, Shafer Lab (AID 2284032). The gist of the method: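 Value is trapezoidal AUC over recordings on days 5, 7, 9 and 12 of the well-mean fraction of spikes falling in single-electrode bursts; rat cortical cultures exposed continuously from plating, treatment renewed DIV 5 and 9, fitted downward against DMSO.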

A short description of assay [3]: CCTE_Shafer_MEA_dev_active_electrodes_number: CCTE's Neural Network Formation Assay for Number of Active Electrodes, Shafer Lab (AID 2284040; active = hit-call score of the fitted dose curve at least 0.9, where 1 is the maximum). A digest of the protocol:
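Developing rat cortical networks on MEAs, exposed DIV 0–12. Value is the AUC of active-electrode counts (≥5 spikes/min) from days 5, 7, 9, 12, relative to DMSO.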

Assay [4] can be described thus: CCTE_Shafer_MEA_dev_burst_rate: CCTE's Neural Network Formation Assay for Burst Rate, Shafer Lab (AID 2284042). A digest of the protocol: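 Cells plated, treated day 0; recorded DIV 5, 7, 9, 12; fed and re-treated DIV 5, 9. Endpoint: bursts per recording time, active-electrode well mean, trapezoidal AUC, fitted in decreasing direction against DMSO baseline.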
Assay [5] in a line: CCTE_Shafer_MEA_dev_per_burst_interspike_interval: CCTE's Neural Network Formation Assay for Burst Interspike Interval, Shafer Lab (AID 2284044). A digest of the protocol:
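Primary rat cortical neurons on 48-well MEA plates, exposed from day 0 through day 12, treatment renewed at DIV 5 and 9. Within-burst interspike interval recorded days 5, 7, 9, 12, well-averaged, summarised as AUC; negative fit versus DMSO.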

The nature of assay [6]: CCTE_Shafer_MEA_dev_burst_duration_mean: CCTE's Neural Network Formation Assay for Mean Burst Duration, Shafer Lab (AID 2284045). The gist of the method:
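Network-formation assay in primary rat cortical neurons; treatment spans twelve days of development. Mean burst duration per well is integrated by trapezoidal AUC and fitted in the loss-of-signal direction against DMSO baseline.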

Assay [7] in a line: CCTE_Shafer_MEA_dev_interburst_interval_mean: CCTE's Neural Network Formation Assay for Mean Interburst Interval, Shafer Lab (AID 2284046).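 Note: well-mean interburst interval of bursting electrodes as AUC over four recording days; curve fitted for decrease in interburst interval relative to DMSO.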 The gist of the method:
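Developing rat cortical networks on 48-well MEAs receive compound from the day of plating. Burst intervals from each active electrode are averaged per well, and AUC over the recording days is fitted in the negative direction against DMSO.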

A short description of assay [8]: CCTE_Shafer_MEA_dev_inter_network_spike_interval_mean: CCTE's Neural Network Formation Assay for Mean Inter-network Spike Interval, Shafer Lab (AID 2284047). The gist of the method:
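Rat cortical cultures, 1.5 x 10^5 cells/well on 48-well MEA plates; continuous exposure days 0–12, medium and compound refreshed DIV 5, 9. Mean time between consecutive network-spike peaks; AUC across DIV 5/7/9/12; DMSO baseline, negative fitting direction.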

Assay [9] is described as follows: CCTE_Shafer_MEA_dev_network_spike_number: CCTE's Neural Network Formation Assay for Number of Network Spikes, Shafer Lab (AID 2284048).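 Note: synchronized bursts across electrodes counted on days 5 7 9 12 and integrated as AUC.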 A digest of the protocol: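 Extracellular recordings from 16-electrode wells track network formation in rat cortical cultures under continuous treatment from plating. The endpoint is network spike number, expressed as AUC across DIV 5–12 relative to DMSO vehicle.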

The nature of assay [10]: CCTE_Shafer_MEA_dev_spike_duration_mean: CCTE's Neural Network Formation Assay for Mean Spike Duration, Shafer Lab (AID 2284051). The gist of the method: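 Readout is the average length of network spikes, clustered firing across electrodes, summed over DIV 5, 7, 9 and 12 as area under the curve. Neurons from rat cortex developed networks on MEA plates under continuous 12-day exposure.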

The nature of assay [11]: CCTE_Shafer_MEA_dev_network_spike_duration_std: CCTE's Neural Network Formation Assay for Standard Deviation of Network Spike Duration, Shafer Lab (AID 2284052).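 Note: hits are decreases in network spike duration SD versus DMSO vehicle.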 A digest of the protocol:
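Read-out is the trapezoidal area-under-the-curve across recordings made on days 5, 7, 9 and 12, fitted in the negative direction against DMSO baseline. Neurons were primary rat cortical cells treated from day 0, with treatment renewed at each feed.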

Assay [12] is described as follows: CCTE_Shafer_MEA_dev_per_network_spike_spike_number_mean: CCTE's Neural Network Formation Assay for Mean Number of Spikes in a Network Spike, Shafer Lab (AID 2284053). A digest of the protocol:
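Continuous twelve-day exposure of developing rat cortical networks grown over 16 microelectrodes per well; spontaneous firing is captured at four time points, and the per-network-spike spike number is integrated over development by trapezoidal AUC.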

Assay [13] in a line: CCTE_Shafer_MEA_dev_per_network_spike_spike_percent: CCTE's Neural Network Formation Assay for Percent of Spikes in a Network Spike, Shafer Lab (AID 2284054). The gist of the method:
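Developing networks of rat cortical neurons are dosed at day 0 and recorded extracellularly four times up to day 12. The endpoint is the area under the curve of percent spikes in network spikes, fitted in the negative direction relative to DMSO.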

The nature of assay [14]: CCTE_Shafer_MEA_dev_LDH: CCTE's Lactate Dehydrogenase Assay for Cytotoxicity in the Neural Network Formation Assay, Shafer Lab (AID 2284068; active = hit-call score of the fitted dose curve at least 0.9, where 1 is the maximum;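 note: exposure for twelve days from plating with re-dosing on DIV 5 and 9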). The gist of the method: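 Cytotoxicity companion to network-formation recordings: rat cortical neurons received compound over 12 days of development, re-dosed at DIV 5 and 9 feeds. Viability was inferred from LDH enzyme activity relative to DMSO.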

A short description of assay [15]: CCTE_Shafer_MEA_dev_mutual_information_norm: CCTE's Neural Network Formation Assay for Mutual Information Normalization, Shafer Lab (AID 2284091). The gist of the method: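 Exposure of primary rat cortical neurons began at plating and ran to DIV 12, with full media and treatment renewal after DIV 5 and 9 recordings. Mutual information AUC (DIV 5–12) was analysed for loss versus DMSO.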

Assay [16] is described as follows: CCTE_Shafer_MEA_dev_correlation_coefficient_mean: CCTE's Neural Network Formation Assay for Mean Correlation Coefficient, Shafer Lab (AID 2284093). A digest of the protocol:
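Read-out: well-mean correlation coefficient of spike trains between electrode pairs, collapsed over four recording days as trapezoidal area-under-the-curve. Developing rat cortical neuron networks grown on MEAs received test chemical continuously from plating.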

The nature of assay [17]: UKN2_HCS_IMR90_neural_migration: University of Konstanz (UKN) Leist Lab Neural Crest Cell Migration Assay in human induced IMR90 Pluripotent Stem Cells (UKN2) (AID 2284204). To be noted: actives raise or lower the signal. The gist of the method: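 Using a 96-well stopper format with PLO/laminin/fibronectin coating, neural crest cells from iPSC migrate in cytokine-supplemented N2-S medium; after 24 h, chemicals are applied for a further 24 h, then cells are imaged after dye staining.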

The nature of assay [18]: IUF_NPC1b_proliferation_BrdU_72hr: Leibniz Research Institute for Environmental Medicine (IUF) 72-hour Neural Progenitor Cell Bromodeoxyuridine (BrdU) Proliferation Assay (NPC1b) (AID 2284207). The gist of the method:
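Neural progenitor spheres of human fetal origin are treated for three days; BrdU added for the last 16 h is quantified by luminescence ELISA, with DMSO as baseline and EGF/FGF omission as positive control.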

Assay [19] is described as follows: IUF_NPC1a_proliferation_area_72hr: Leibniz Research Institute for Environmental Medicine (IUF) 72-hour Neural Progenitor Cell Proliferation Area Assay (NPC1a) (AID 2284208). A digest of the protocol: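 Single 0.25–0.35 mm human fetal neural progenitor spheres in proliferation medium with EGF and FGF, exposed 72 h from plating without renewal at 37C, pH 7.2-7.6. Sphere area growth measured by automated phase-contrast imaging, relative to DMSO.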

The nature of assay [20]: CCTE_Mundy_HCI_Cortical_Synap_Neur_Matur_NeuriteSpotCountPerNeuriteLength: CCTE's Synaptogenesis and Neurite Maturation Assay in rat cortical cells for Neurite Spot Count per Neurite Length, Mundy Lab (AID 2284210). The gist of the method: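 Neurite-associated synapse density (synaptophysin puncta per unit neurite length) is measured by fluorescence high-content imaging in rat cortical cultures treated from DIV 7 and fixed at DIV 12, with DMSO as negative control.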

Assay [21] in a line: CCTE_Mundy_HCI_Cortical_NOG_NeuriteCount: CCTE's Neurite Outgrowth Assay in rat cortical cells for Neurite Count, Mundy Lab (AID 2284212).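 Note: cells fixed about two days after chemical exposure began.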 The gist of the method:
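Rat cortical primary cells; compound added 2 h post-plating, 1/10 dilution of working solution. Anti-betaIII-tubulin/AF488 ICC; ArrayScan neurite count vs DMSO.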

Assay [22] can be described thus: CCTE_Mundy_HCI_Cortical_NOG_NeuriteLength: CCTE's Neurite Outgrowth Assay in rat cortical cells for Neurite Length, Mundy Lab (AID 2284213). A digest of the protocol: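 First, rat primary cortical cells were plated and, 2 h later, given test chemical as a 1/10 dilution. Finally, βIII-tubulin immunostaining enabled automated imaging of neurite length.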

Consider `CCOP(=S)(OCC)SCS(=O)C(C)(C)C` (configuration not stated), for which the result in assay [1], in [2], in assay [3], in assay [4], in [5] and in assay [6] was inactive. Further, the result in [7], in assay [8], in assay [9], in assay [10], in [11] and in assay [12] was inactive. Further, the outcome in [13], in assay [14], in assay [15], in [16], in assay [17] and in assay [19] was inactive. Further, the call in [20], in [21] and in assay [22] was inactive. The AC50 in [18] was 2340 nM (active).

For orientation: AC50 means the concentration giving half of the maximal activity seen.
